# Laboratory results: PubChem BioAssay (EPA / NIEHS)
# The source made the active and inactive calls. The calls were made as follows: active = hit-call score of the fitted dose curve at least 0.9, where 1 is the maximum; inactive = score below 0.9.
# Experiments:
# [1] = ATG_M_61_CIS: Attagene CIS-FACTORIAL HepG2 Assay for M61 Transcription Factor (Internal Marker) (AID 2282937); settings: HepG2 Attagene CIS-FACTORIAL M61 internal marker reporter; actives raise or lower the signal
# Summary of the method: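 Endogenous transcription factor activity in HepG2 is read through transiently transfected cis-element reporter units. After 24 h dosing, RNA undergoes reverse transcription, PCR and primer extension with 6-FAM before capillary electrophoresis; DMSO-referenced bidirectional fit.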
# [2] = ATG_EGR_CIS: Attagene CIS-FACTORIAL HepG2 Assay for human Early Growth Response 1 (EGR1) (AID 2282938); settings: HepG2 Attagene CIS-FACTORIAL EGR reporter mRNA; actives raise or lower the signal
# Summary of the method: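 Activity is taken as induction or loss of reporter mRNA versus DMSO, fitted bidirectionally. Transcripts from cis-regulated reporter units in transiently transfected HepG2 were measured after 24 h by RT-PCR with capillary electrophoresis.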
# [3] = ATG_Ets_CIS: Attagene CIS-FACTORIAL HepG2 Assay for human Erythroblast Transformation Specific (ETS) (AID 2282941); settings: HepG2 ETS cis-reporter transcription, actives raise or lower the signal
# Summary of the method: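 RT-PCR/capillary electrophoresis fluorescence read-out of reporter mRNA; HepG2 transient multi-reporter transfection; 24 h compound exposure; gain or loss of signal fitted bidirectionally relative to DMSO.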
# [4] = ATG_FoxO_CIS: Attagene CIS-FACTORIAL HepG2 Assay for human Forkhead box O (FoxO) (AID 2282943); settings: HepG2 Attagene cis-reporter, FoxO element, mRNA; actives raise or lower the signal
# Summary of the method: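 Values reflect reporter mRNA induction or loss in HepG2 cells 24 h post-dosing, fitted bidirectionally with DMSO as negative control and baseline. Detection used RT-PCR and fluorescence capillary electrophoresis.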
# [5] = ATG_GATA_CIS: Attagene CIS-FACTORIAL HepG2 Assay for human GATA Binding Protein (AID 2282944); settings: HepG2 GATA cis-element reporter, Attagene multiplex mRNA; actives raise or lower the signal
# Summary of the method: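 Endogenous transcription factor activity was captured through cis-promoter-driven reporters in transfected HepG2 cells. After 24 h exposure, reporter transcripts were quantified by RT-PCR with fluorescent capillary electrophoresis, and responses fitted both directions against DMSO.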
# [6] = ATG_GLI_CIS: Attagene CIS-FACTORIAL HepG2 Assay for human Zinc Finger Protein GLI1 (AID 2282945); settings: HepG2, Attagene cis-factorial reporter mRNA, GLI element; actives raise or lower the signal
# Summary of the method: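 HepG2 cells transiently transfected with cis-promoter multiplexed reporter units report endogenous transcription factor activity. After 24 h chemical exposure, reporter mRNA was quantified by RT-PCR, 6-FAM labelling, HpaI digestion and capillary electrophoresis, with bidirectional fitting against DMSO.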
# [7] = target: Bile acid receptor (Homo sapiens) (UniProt Q96RI1); test: ATG_IR1_CIS: Attagene CIS-FACTORIAL HepG2 Assay for human Nuclear Receptor Subfamily 1 Group H Member 4 (NR1H4), IR1 submotif (AID 2282946); settings: IR1 reporter transcription, actives raise or lower the signal
# Summary of the method: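 Readout: reporter transcript levels by RT-PCR with fluorescent capillary electrophoresis, from HepG2 cells transiently transfected with multiplexed cis-regulated reporters and dosed 24 h. Gain- or loss-of-signal fitted versus DMSO negative control.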
# [8] = ATG_GRE_CIS: Attagene CIS-FACTORIAL HepG2 Assay for human Glucocorticoid Response Elements (GRE) (AID 2282947); settings: HepG2 GRE cis-reporter, Attagene multiplex mRNA; actives raise or lower the signal
# Summary of the method: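 Cells (HepG2) bearing transfected cis-promoter reporter transcription units were treated with chemical for 24 hours. Reporter mRNA was measured via RT-PCR with capillary electrophoresis, and activity was fitted in both directions relative to DMSO.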
# [9] = ATG_ISRE_CIS: Attagene CIS-FACTORIAL HepG2 Assay for human Interferon Regulatory Factor 1 (IRF1) binding to an Interferon-Stimulated Response Element (ISRE) (AID 2282948); settings: HepG2 ISRE cis-reporter (Attagene), mRNA transcription readout; actives raise or lower the signal
# Summary of the method: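 Read-out: fluorescent RT-PCR products resolved by capillary electrophoresis, reporting endogenous transcription factor activity via ISRE-driven reporter mRNA in transfected HepG2 cells dosed for 24 h; gain or loss fitted relative to DMSO.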
# [10] = ATG_M_32_CIS: Attagene CIS-FACTORIAL HepG2 Assay for M32 Transcription Factor (Internal Marker) (AID 2282949); settings: HepG2 Attagene cis-factorial M32 reporter, mRNA; actives raise or lower the signal;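 also: background control marker of the multiplexed CIS panel rather than a real target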
# Summary of the method: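 HepG2 transfectants (cis-regulated reporter transcription units) dosed 24 h. Reporter mRNA by RT-PCR plus CE, analysed as gain or loss relative to DMSO.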
# [11] = ATG_M_06_CIS: Attagene CIS-FACTORIAL HepG2 Assay for M06 Transcription Factor (Internal Marker) (AID 2282950); settings: HepG2 Attagene CIS-FACTORIAL M06 internal marker reporter; actives raise or lower the signal
# Summary of the method: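 Steps: transfect HepG2 with multiplexed cis-element reporter constructs; dose chemical 24 h; extract RNA with DNase treatment; reverse-transcribe, PCR-amplify, 6-FAM label, HpaI digest; separate fragments by capillary electrophoresis. Activity fitted both directions versus DMSO.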
# [12] = target: Hypoxia-inducible factor 1-alpha (Homo sapiens) (UniProt Q16665); test: ATG_HIF1a_CIS: Attagene CIS-FACTORIAL HepG2 Assay for human Hypoxia Inducible Factor 1 (HIF1A) (AID 2282951); settings: HepG2 Attagene cis-factorial HIF1a reporter transcription; actives raise or lower the signal
# Summary of the method: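 Fluorescence intensity of capillary-separated, 6-FAM-labelled reporter amplicons gives mRNA induction in HepG2 cells carrying transfected cis-promoter reporter units; cells exposed 24 h, responses fitted up or down from DMSO.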
# [13] = target: Hepatocyte nuclear factor 6 (Homo sapiens) (UniProt Q9UBC0); test: ATG_HNF6_CIS: Attagene CIS-FACTORIAL HepG2 Assay for human Hepatocyte Nuclear Factor 6 (HNF6) (AID 2282952); settings: HepG2 Attagene cis-factorial HNF6 reporter transcription; actives raise or lower the signal
# Summary of the method: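 First, HepG2 cells were transfected with the multiplexed cis reporter library and dosed with chemical for 24 h. Next, RNA was reverse-transcribed, PCR-amplified and fluorescently labelled. Finally, HpaI-digested fragments were read by capillary electrophoresis.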
# [14] = target: Heat shock factor protein 1 (Homo sapiens) (UniProt Q00613); test: ATG_HSE_CIS: Attagene CIS-FACTORIAL HepG2 Assay for human Heat Shock Transcription Factor 1 (HSE) (AID 2282953); settings: HepG2 HSE cis-reporter, Attagene RNA transcription; actives raise or lower the signal
# Summary of the method: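 Cells were transfected with cis-element-driven reporter constructs, dosed for 24 h, then total RNA was reverse-transcribed and reporter cDNA amplified, FAM-labelled and digested with HpaI. Fragments were resolved by capillary electrophoresis; gain or loss was fitted against DMSO.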
# [15] = ATG_M_19_CIS: Attagene CIS-FACTORIAL HepG2 Assay for M19 Transcription Factor (Internal Marker) (AID 2282939); settings: HepG2 Attagene CIS-FACTORIAL M19 internal marker reporter; actives raise or lower the signal
# Summary of the method: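 Background-control endpoint from a multiplexed HepG2 reporter panel. Cells carrying cis-regulated reporter constructs are treated 24 h, then reporter transcripts are amplified, fluorescently labelled and sized by capillary electrophoresis. DMSO defines baseline.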
# [16] = ATG_MRE_CIS: Attagene CIS-FACTORIAL HepG2 Assay for human Metal Responsive Element (MRE) (AID 2282954); settings: HepG2 MRE cis-reporter transcription, Attagene multiplex; actives raise or lower the signal
# Summary of the method: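 Cells were transfected with cis-promoter reporter transcription units, then dosed for 24 h. RNA was reverse-transcribed, amplified, fluorescently labelled and resolved by capillary electrophoresis, and activity was fitted in both directions relative to DMSO.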
# [17] = target: Hepatocyte nuclear factor 3-beta (Homo sapiens) (UniProt Q9Y261); test: ATG_FoxA2_CIS: Attagene CIS-FACTORIAL HepG2 Assay for human Forkhead box A2 (FOXA2) (AID 2282942); settings: HepG2 cis-reporter transcription factor activity, 24 h; actives raise or lower the signal
# Summary of the method: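 Reporter transcript induction is measured by fluorescence after capillary electrophoresis of RT-PCR products from HepG2 cells exposed 24 h. Cis-regulated reporter units report endogenous factor activity; curves fitted both directions against DMSO.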
# [18] = ATG_ERE_CIS: Attagene CIS-FACTORIAL HepG2 Assay for Estrogen Response Element (ERE) (AID 2282940); settings: HepG2 ERE cis-reporter, Attagene RNA transcript; actives raise or lower the signal
# Summary of the method: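 Cells used were human hepatoma HepG2, transfected with multiple reporter transcription units under cis-regulatory promoters. Reporter mRNA, read 24 h post-dosing via fluorescent RT-PCR products on capillary electrophoresis, was fitted bidirectionally relative to DMSO.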
# Heat shock factor protein 1 (Homo sapiens), sequence (Q00613 whole entry, looked up, the tested form may be a part): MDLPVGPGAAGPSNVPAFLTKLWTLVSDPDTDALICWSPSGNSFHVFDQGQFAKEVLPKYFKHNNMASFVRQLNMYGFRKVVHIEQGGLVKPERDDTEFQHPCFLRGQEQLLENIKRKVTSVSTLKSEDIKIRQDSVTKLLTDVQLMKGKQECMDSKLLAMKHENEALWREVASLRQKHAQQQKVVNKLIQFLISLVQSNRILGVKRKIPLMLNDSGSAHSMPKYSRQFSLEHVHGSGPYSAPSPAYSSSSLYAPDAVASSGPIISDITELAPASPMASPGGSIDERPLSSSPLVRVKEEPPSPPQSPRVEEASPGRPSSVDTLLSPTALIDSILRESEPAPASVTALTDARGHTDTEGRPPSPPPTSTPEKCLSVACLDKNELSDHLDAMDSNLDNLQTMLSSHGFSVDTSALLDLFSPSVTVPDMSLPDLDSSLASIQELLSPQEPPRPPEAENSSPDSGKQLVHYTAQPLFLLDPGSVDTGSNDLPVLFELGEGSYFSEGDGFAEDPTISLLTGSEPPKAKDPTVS
# Hepatocyte nuclear factor 6 (Homo sapiens), sequence (Q9UBC0 whole entry, looked up, the tested form may be a part): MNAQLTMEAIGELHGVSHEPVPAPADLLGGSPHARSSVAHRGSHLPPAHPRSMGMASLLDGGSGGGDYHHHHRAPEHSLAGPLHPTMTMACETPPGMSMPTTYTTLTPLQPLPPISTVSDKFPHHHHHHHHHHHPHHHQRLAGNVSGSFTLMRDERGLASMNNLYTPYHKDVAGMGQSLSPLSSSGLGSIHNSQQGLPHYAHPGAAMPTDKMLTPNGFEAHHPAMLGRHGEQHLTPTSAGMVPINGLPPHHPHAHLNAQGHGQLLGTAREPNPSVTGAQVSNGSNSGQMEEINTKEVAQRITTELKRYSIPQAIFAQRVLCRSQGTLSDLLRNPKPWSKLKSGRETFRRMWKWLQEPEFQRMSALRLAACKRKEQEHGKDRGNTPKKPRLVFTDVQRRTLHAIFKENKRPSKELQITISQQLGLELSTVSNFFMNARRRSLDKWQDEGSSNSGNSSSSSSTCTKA
# Hypoxia-inducible factor 1-alpha (Homo sapiens), sequence (Q16665 whole entry, looked up): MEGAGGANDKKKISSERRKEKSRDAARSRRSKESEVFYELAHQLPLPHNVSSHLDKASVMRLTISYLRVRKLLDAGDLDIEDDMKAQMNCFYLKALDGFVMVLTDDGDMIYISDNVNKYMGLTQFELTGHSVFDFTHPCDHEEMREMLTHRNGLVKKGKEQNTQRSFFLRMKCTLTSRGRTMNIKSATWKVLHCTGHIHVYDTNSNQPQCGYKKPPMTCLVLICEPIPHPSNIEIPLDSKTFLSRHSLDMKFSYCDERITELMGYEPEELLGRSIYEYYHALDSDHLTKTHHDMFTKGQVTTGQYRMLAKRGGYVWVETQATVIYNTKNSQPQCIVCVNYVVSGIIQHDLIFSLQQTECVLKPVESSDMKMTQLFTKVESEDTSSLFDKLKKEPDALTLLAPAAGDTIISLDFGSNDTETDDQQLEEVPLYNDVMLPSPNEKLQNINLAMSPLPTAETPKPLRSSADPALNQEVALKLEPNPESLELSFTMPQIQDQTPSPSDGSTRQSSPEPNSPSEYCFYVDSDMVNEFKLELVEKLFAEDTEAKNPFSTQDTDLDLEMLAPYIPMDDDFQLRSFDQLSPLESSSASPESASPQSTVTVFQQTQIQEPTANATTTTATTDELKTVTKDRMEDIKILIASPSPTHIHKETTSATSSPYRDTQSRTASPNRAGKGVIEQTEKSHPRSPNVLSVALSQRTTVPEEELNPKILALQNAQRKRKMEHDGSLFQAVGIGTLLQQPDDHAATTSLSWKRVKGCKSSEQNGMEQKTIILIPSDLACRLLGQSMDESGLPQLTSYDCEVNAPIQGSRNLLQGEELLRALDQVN
# Bile acid receptor (Homo sapiens), sequence (Q96RI1 whole entry, looked up): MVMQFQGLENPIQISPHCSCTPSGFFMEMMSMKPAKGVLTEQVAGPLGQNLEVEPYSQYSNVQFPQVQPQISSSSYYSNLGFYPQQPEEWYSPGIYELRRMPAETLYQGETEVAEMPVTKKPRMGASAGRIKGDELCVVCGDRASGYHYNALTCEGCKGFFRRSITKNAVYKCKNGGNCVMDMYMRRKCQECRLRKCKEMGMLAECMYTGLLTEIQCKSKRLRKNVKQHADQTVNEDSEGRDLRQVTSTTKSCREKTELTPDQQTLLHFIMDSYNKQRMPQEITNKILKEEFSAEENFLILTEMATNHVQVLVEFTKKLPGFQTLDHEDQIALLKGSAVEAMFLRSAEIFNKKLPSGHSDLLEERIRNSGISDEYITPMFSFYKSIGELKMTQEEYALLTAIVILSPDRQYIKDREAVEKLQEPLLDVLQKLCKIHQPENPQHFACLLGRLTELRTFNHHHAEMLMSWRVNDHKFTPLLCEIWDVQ
# Hepatocyte nuclear factor 3-beta (Homo sapiens), sequence (Q9Y261 whole entry, looked up): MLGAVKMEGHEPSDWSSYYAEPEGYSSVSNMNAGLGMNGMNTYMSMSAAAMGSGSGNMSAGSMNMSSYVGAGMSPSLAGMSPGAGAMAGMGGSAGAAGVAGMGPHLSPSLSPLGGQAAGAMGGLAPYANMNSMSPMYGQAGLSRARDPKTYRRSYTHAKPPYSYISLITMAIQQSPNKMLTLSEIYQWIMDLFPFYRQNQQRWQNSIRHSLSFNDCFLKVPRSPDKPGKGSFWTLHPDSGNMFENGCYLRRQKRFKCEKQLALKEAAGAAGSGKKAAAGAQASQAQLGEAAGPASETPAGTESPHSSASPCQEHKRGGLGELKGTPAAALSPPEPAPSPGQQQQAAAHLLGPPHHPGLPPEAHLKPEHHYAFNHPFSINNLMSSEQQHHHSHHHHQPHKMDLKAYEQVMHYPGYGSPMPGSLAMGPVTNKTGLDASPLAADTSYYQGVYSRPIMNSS
smiles,measurement,setting,value
Fc1ccccc1[C@@H](F)COC1CCC(Nc2ncnc3[nH]ncc23)CC1 (some centres not stated),outcome,[1],inactive
same,AC50,[2],5.72 µM (active)
same,outcome,[3],inactive
same,outcome,[4],inactive
same,outcome,[5],inactive
same,outcome,[6],inactive
same,outcome,[7],inactive
same,outcome,[8],inactive
same,AC50,[9],100 µM (active)
same,outcome,[10],inactive
same,outcome,[11],inactive
same,AC50,[12],2.96 µM (active)
same,outcome,[13],inactive
same,AC50,[14],157 µM (active)
CCOC(=O)CC(CC(=O)OCC)(OC(C)=O)C(=O)OCC,outcome,[1],inactive
same,outcome,[2],inactive
same,outcome,[15],inactive
same,outcome,[3],inactive
same,outcome,[4],inactive
same,outcome,[5],inactive
same,outcome,[6],inactive
same,outcome,[7],inactive
same,outcome,[9],inactive
same,outcome,[10],inactive
same,outcome,[11],inactive
same,outcome,[13],inactive
same,outcome,[14],inactive
same,outcome,[16],inactive
CC(C)(O)c1coc(S(=O)(=O)NC(=O)Nc2c3c(cc4c2CCC4)CCC3)c1,outcome,[1],inactive
same,outcome,[2],inactive
same,outcome,[3],inactive
same,outcome,[17],inactive
same,outcome,[5],inactive
same,outcome,[6],inactive
same,outcome,[7],inactive
same,outcome,[8],inactive
same,outcome,[9],inactive
same,outcome,[10],inactive
same,outcome,[11],inactive
same,outcome,[12],inactive
same,outcome,[13],inactive
same,outcome,[14],inactive
same,outcome,[16],inactive
CC(C)=CCC/C(C)=C\CO,outcome,[1],inactive
same,outcome,[2],inactive
same,outcome,[15],inactive
same,outcome,[3],inactive
same,outcome,[5],inactive
same,outcome,[6],inactive
same,outcome,[7],inactive
same,outcome,[8],inactive
same,outcome,[9],inactive
same,outcome,[10],inactive
same,outcome,[11],inactive
same,outcome,[13],inactive
CCN(C(=O)c1cc(C)cc(OC[C@H](C)Nc2ccncc2)c1)C(C)C,outcome,[1],inactive
same,outcome,[2],inactive
same,outcome,[3],inactive
same,outcome,[4],inactive
same,outcome,[5],inactive
same,outcome,[6],inactive
same,AC50,[7],42 µM (active)
same,outcome,[8],inactive
same,outcome,[9],inactive
same,outcome,[10],inactive
same,outcome,[11],inactive
same,outcome,[12],inactive
same,outcome,[13],inactive
same,outcome,[14],inactive
same,outcome,[16],inactive
COC(=O)c1ccccc1O,outcome,[1],inactive
same,outcome,[2],inactive
same,outcome,[18],inactive
same,outcome,[3],inactive
same,outcome,[17],inactive
same,outcome,[5],inactive
same,outcome,[6],inactive
same,outcome,[9],inactive
same,outcome,[10],inactive
same,outcome,[11],inactive
same,outcome,[13],inactive
same,outcome,[16],inactive
